The record followed here is PubChem BioAssay AID624260 (Broad Institute, 2012).

Usually inhibition stands for the relative decrease from the control value, in per cent.

Molecules are shown by their SMILES. Hit rate of the full screen: of about 44,000 compounds, about 30 (0.07%) were called active. Not shown: some 1% with an inconclusive outcome. For the sample, actives were picked, then their nearest neighbours and some compounds at random. Values without a mark were called inactive. Cut-off read from the data, not from the text of the source: active = inhibition above about 54% (passing the limit was not always enough); inconclusive = no clear call, values can overlap the other calls.

Histone-lysine N-methyltransferase NSD2 (Homo sapiens), sequence (O96028 whole entry, looked up): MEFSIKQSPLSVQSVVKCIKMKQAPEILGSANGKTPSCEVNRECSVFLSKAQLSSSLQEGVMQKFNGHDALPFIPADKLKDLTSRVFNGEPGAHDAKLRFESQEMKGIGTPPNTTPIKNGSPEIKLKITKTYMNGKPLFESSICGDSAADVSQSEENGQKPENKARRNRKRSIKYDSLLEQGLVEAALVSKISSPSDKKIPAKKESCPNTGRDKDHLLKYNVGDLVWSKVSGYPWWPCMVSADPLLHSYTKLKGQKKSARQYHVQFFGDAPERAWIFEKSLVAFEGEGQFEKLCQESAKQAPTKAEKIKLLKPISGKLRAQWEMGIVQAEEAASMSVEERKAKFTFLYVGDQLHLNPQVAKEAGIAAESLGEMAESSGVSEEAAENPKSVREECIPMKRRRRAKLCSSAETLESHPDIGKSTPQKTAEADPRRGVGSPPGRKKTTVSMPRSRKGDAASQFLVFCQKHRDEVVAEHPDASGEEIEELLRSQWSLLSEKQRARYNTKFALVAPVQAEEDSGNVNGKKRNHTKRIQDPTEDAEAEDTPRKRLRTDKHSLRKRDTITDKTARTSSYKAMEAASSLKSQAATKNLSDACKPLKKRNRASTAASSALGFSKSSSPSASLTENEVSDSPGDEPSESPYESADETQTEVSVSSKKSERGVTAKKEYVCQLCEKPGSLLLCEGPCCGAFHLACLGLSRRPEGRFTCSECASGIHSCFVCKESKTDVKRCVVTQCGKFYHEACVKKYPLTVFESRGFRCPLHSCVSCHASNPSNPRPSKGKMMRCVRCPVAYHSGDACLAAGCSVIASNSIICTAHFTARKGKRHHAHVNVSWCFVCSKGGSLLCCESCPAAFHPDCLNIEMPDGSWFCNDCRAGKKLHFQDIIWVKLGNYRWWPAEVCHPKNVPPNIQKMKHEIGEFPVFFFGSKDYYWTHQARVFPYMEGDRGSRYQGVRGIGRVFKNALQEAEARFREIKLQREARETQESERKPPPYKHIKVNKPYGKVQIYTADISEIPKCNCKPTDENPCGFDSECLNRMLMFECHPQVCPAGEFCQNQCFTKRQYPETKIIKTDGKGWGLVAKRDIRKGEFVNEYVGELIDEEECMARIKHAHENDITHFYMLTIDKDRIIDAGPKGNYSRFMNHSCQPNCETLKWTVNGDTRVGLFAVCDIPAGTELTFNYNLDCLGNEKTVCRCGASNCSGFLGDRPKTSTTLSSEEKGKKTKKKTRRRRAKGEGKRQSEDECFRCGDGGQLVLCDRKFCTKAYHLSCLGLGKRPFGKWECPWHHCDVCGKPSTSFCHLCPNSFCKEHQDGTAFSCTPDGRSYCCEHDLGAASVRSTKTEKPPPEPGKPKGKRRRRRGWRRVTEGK

The assay addresses Histone-lysine N-methyltransferase NSD2 (Homo sapiens) (UniProt O96028). The experiment in a line: NSD2 histone methyltransferase activity blockers – biochemical, plate reader, single point, primary screen (AID 624260).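 Note: inhibitors reduce the monomethyl H3K36 fluorescence signal.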 As to conditions: NSD2-SET H3K36me1 DELFIA fluorescence, at 12.5 µM, active compounds read high.
Consider `C[C@H]1CN([C@@H](C)CO)S(=O)(=O)c2ccc(Br)cc2O[C@H]1CN(C)C(=O)C1CC1`, for which the inhibition is 6.22%.
As for `COc1ccccc1S(=O)(=O)N(C)C[C@@H]1Oc2cc(C#CCC3CCCC3)ccc2S(=O)(=O)N([C@H](C)CO)C[C@H]1C`, the inhibition is -16.6%.
As for `CCCNC(=O)C[C@H]1C[C@@H]2c3cc(NC(=O)c4ccc5c(c4)OCO5)ccc3O[C@@H]2[C@@H](CO)O1`, the inhibition is 7.66%.
In the case of `COc1ccc(S(=O)(=O)Nc2ccc3c(c2)C(=O)N([C@@H](C)CO)C[C@H](C)[C@H](CN(C)Cc2ccc4c(c2)OCO4)OCCCC[C@H](C)O3)cc1`, the inhibition is 2.05%.
Then `O=C(C[C@H]1C[C@H]2c3cc(NC(=O)Nc4ccc(F)cc4)ccc3O[C@H]2[C@H](CO)O1)NCC1CC1`, with 5.06%; and `C[C@H](CO)N1C[C@H](C)[C@@H](CN(C)Cc2ccc(Cl)c(Cl)c2)Oc2ccc(NC(=O)Cn3cnnn3)cc2CC1=O`, with -4.84%.
`C[C@H](CO)N1C[C@H](C)[C@@H](CN(C)CC2CC2)Oc2ccc(NC(=O)CCCN(C)C)cc2CC1=O`: the inhibition is 3.07%.
As for `CN(C)C(=O)C[C@@H]1C[C@@H]2c3cc(NC(=O)C4CCOCC4)ccc3O[C@@H]2[C@@H](CO)O1`, the inhibition was -0.279%.
The value for `O=C(C[C@@H]1C[C@@H]2c3cc(NC(=O)C4CCOCC4)ccc3O[C@@H]2[C@@H](CO)O1)NC1CCCCC1` was 0.0335%; that for `C[C@H](CO)N1C[C@H](C)[C@@H](CN(C)S(=O)(=O)c2ccc(Cl)cc2)Oc2ccc(NS(C)(=O)=O)cc2CC1=O` was 1.76%; that for `C[C@H](CO)N1C[C@H](C)[C@@H](CN(C)C(=O)Nc2ccc3c(c2)OCO3)Oc2ccc(NS(=O)(=O)c3ccc(Cl)cc3)cc2CC1=O` was 1.14%.
Take `CC(C)CC#Cc1ccc2c(c1)O[C@H](CN(C)C(=O)CC1CC1)[C@@H](C)CN([C@@H](C)CO)S2(=O)=O`: the inhibition is -15.5%.
Turning to `C[C@@H]1CN([C@H](C)CO)S(=O)(=O)c2ccc(C#C[C@@H](C)O)cc2O[C@H]1CN(C)C(=O)C1CCCCC1`, the inhibition is -2.77%.
Regarding `COC(=O)C[C@@H]1C[C@H]2c3cc(NC(=O)CN(C)C)ccc3O[C@H]2[C@H](CO)O1`, the inhibition is 6.16%.
For `COc1ccc(NC(=O)Nc2ccc3c(c2)[C@@H]2C[C@H](CC(=O)N4CCCCC4)O[C@H](CO)[C@@H]2O3)cc1`, the inhibition was 4.87%.
In the case of `Cc1ccc(-c2ccc3c(c2)O[C@H](CN(C)C(=O)Nc2ccc(C(F)(F)F)cc2)[C@@H](C)CN([C@H](C)CO)S3(=O)=O)cc1`, the inhibition was -7.32%.
Turning to `COc1ccccc1S(=O)(=O)N(C)C[C@H]1Oc2cc(C#CCC3CCCC3)ccc2S(=O)(=O)N([C@@H](C)CO)C[C@H]1C`, the inhibition is -4.13%.
Take `Cc1noc(C)c1NC(=O)Nc1ccc2c(c1)C(=O)N([C@@H](C)CO)C[C@H](C)[C@@H](CN(C)Cc1ccncc1)OCCCC[C@@H](C)O2`: the inhibition is -3.95%.
Turning to `C[C@@H]1CN([C@@H](C)CO)C(=O)c2cc(-c3cccc(F)c3)cnc2O[C@@H]1CN(C)Cc1ccccc1`, the inhibition was -9.63%.
Turning to `CN(C)CC(=O)Nc1ccc2c(c1)[C@H]1C[C@@H](CC(=O)NCc3ccc(-c4ccccc4)cc3)O[C@H](CO)[C@H]1O2`, the inhibition was 3.66%.
Take `C[C@@H]1CN([C@@H](C)CO)S(=O)(=O)c2ccc(C#CCN(C)C)cc2O[C@@H]1CN(C)S(=O)(=O)c1cccc(F)c1`: the inhibition was -0.392%.
With `C[C@H](CO)N1C[C@H](C)[C@@H](CN(C)S(=O)(=O)c2ccccc2)Oc2ncc(-c3ccncc3)cc2C1=O`, the inhibition is 4.23%.
Regarding `C/C=C/c1ccc2c(c1)O[C@@H](CN(C)C(=O)C1CCOCC1)[C@H](C)CN([C@H](C)CO)S2(=O)=O`, the inhibition was 12.8%.
Consider `C[C@H](NC(=O)C[C@@H]1CC[C@H](NC(=O)CN2CCOCC2)[C@H](CO)O1)c1ccccc1`, for which the inhibition is -3.53%.
For `C[C@@H]1CN([C@@H](C)CO)C(=O)c2cc(-c3ccncc3)cnc2O[C@@H]1CN(C)C(=O)C1CCCCC1`, the inhibition was 1.45%.
Take `C[C@@H]1CN([C@@H](C)CO)C(=O)Cc2cc(NC(=O)Nc3ccc(C(F)(F)F)cc3)ccc2O[C@H]1CN(C)C(=O)Nc1ccc(F)cc1`: the inhibition was -13.8%.
As to `Cc1[nH]c(/C=C2\C(=O)Nc3ccc(S(=O)(=O)Cc4c(Cl)cccc4Cl)cc32)c(C)c1C(=O)N1CCC[C@@H]1CN1CCCC1`, the inhibition was 67.1% (active).
As to `CCCN(C)C[C@H]1Oc2cc(C#CCC3CCCC3)ccc2S(=O)(=O)N([C@@H](C)CO)C[C@@H]1C`, the inhibition is 1.41%.
As to `C[C@@H]1CN([C@H](C)CO)S(=O)(=O)c2ccc(Br)cc2O[C@@H]1CN(C)Cc1cncnc1`, the inhibition was 1.53%.
In the case of `CC(=O)N(C)C[C@@H]1Oc2cc(-c3cccnc3)ccc2S(=O)(=O)N([C@@H](C)CO)C[C@H]1C`, the inhibition was -5.41%.
The value for `C/C=C/c1ccc2c(c1)O[C@@H](CN(C)C(=O)Cc1ccccc1)[C@H](C)CN([C@@H](C)CO)S2(=O)=O` was 5.94%; that for `O=C(C[C@@H]1C[C@@H]2c3cc(NS(=O)(=O)c4ccc(F)cc4)ccc3O[C@@H]2[C@@H](CO)O1)NCc1ccncc1` was 1.12%; that for `O=C(C[C@H]1C[C@H]2c3cc(NC(=O)CC4CC4)ccc3O[C@H]2[C@H](CO)O1)NCc1ccccn1` was -2.07%.
As to `CC(C)CC#Cc1cnc2c(c1)C(=O)N([C@@H](C)CO)C[C@H](C)[C@@H](CN(C)S(=O)(=O)c1cn(C)cn1)O2`, the inhibition was 2.14%.
The value for `CCC(=O)N(C)C[C@@H]1Oc2ncc(C#CCc3ccccc3)cc2C(=O)N([C@H](C)CO)C[C@H]1C` was -13.4%.
Then `O=C(C[C@H]1C=C[C@H](NC(=O)CN2CCOCC2)[C@@H](CO)O1)NCc1cccc(F)c1`, with -94.1%.
In the case of `Cc1ccccc1S(=O)(=O)N(C)C[C@@H]1OCc2ccccc2-c2c(n(C)c3ccccc23)C(=O)N([C@H](C)CO)C[C@H]1C`, the inhibition is -9.38%.
As for `COc1ccc(NC(=O)N(C)C[C@H]2Oc3cc(C#CCN(C)C)ccc3S(=O)(=O)N([C@@H](C)CO)C[C@@H]2C)cc1`, the inhibition was 5.29%.
As for `COc1ccc(NC(=O)Nc2ccc3c(c2)C(=O)N([C@H](C)CO)C[C@@H](C)[C@H](CN(C)C(=O)Cc2ccccc2)OCCCC[C@H](C)O3)cc1`, the inhibition was -2.17%.
Then `COc1ccc(CN(C)C[C@@H]2OCCCC[C@@H](C)Oc3ccc(NS(=O)(=O)c4ccc(F)cc4)cc3C(=O)N([C@@H](C)CO)C[C@H]2C)cc1`, with -2.7%; and `C[C@@H]1CN([C@H](C)CO)C(=O)c2cc(C3=CCCCC3)cnc2O[C@@H]1CN(C)C(=O)c1ccc2c(c1)OCO2`, with -0.482%; and `Cc1noc(C)c1NC(=O)Nc1ccc2c(c1)CC(=O)N([C@@H](C)CO)C[C@@H](C)[C@H](CN(C)Cc1ccc(Oc3ccccc3)cc1)O2`, with -7.73%.
For the compound `CCCNC(=O)N(C)C[C@H]1Oc2ncc(C#CC(C)C)cc2C(=O)N([C@@H](C)CO)C[C@@H]1C`, the inhibition is -3.03%.
As for `C[C@H](CO)N1C[C@H](C)[C@@H](CN(C)S(=O)(=O)c2cccs2)Oc2ccc(NC(=O)Nc3ccc(C(F)(F)F)cc3)cc2CC1=O`, the inhibition is -1.82%.
For `C[C@H](CO)N1C[C@H](C)[C@@H](CN(C)Cc2ccc(C(F)(F)F)cc2)Oc2ccc(NC(=O)Cn3cnnn3)cc2CC1=O`, the inhibition was -8%.
The value for `C[C@@H]1CN([C@@H](C)CO)C(=O)Cc2cc(NC(=O)C3CC3)ccc2O[C@H]1CN(C)C(=O)NC1CCCCC1` was 4.29%; that for `C[C@H](CO)N1C[C@H](C)[C@@H](CN(C)C(=O)Nc2ccccc2)Oc2ncc(C3=CCCC3)cc2C1=O` was -0.747%.
For the compound `O=C(Nc1ccc2c(c1)[C@H]1C[C@@H](CC(=O)N3CCc4ccccc4C3)O[C@H](CO)[C@H]1O2)Nc1ccccc1F`, the inhibition is 2.01%.
The value for `COc1ccc(CN(C)C[C@H]2OCCCC[C@H](C)Oc3ccc(NS(=O)(=O)c4ccc(C)cc4)cc3C(=O)N([C@@H](C)CO)C[C@H]2C)cc1` was 2.76%; that for `C/C=C/c1ccc2c(c1)O[C@@H](CN(C)C(=O)c1ccncc1)[C@@H](C)CN([C@H](C)CO)S2(=O)=O` was 0.685%; that for `C[C@H](CO)N1C[C@H](C)[C@H](CN(C)CC2CCCC2)Oc2ncc(Br)cc2C1=O` was 0.26%.
The value for `C[C@@H]1CN([C@@H](C)CO)S(=O)(=O)c2ccc(C#Cc3cccnc3)cc2O[C@@H]1CN(C)C(=O)CN(C)C` was 0.378%; that for `C[C@@H]1CN([C@@H](C)CO)C(=O)Cc2cc(NS(C)(=O)=O)ccc2O[C@H]1CN(C)S(=O)(=O)c1ccc(F)cc1` was 5.39%.
As to `C[C@@H]1CN([C@H](C)CO)S(=O)(=O)c2ccc(-c3ccncc3)cc2O[C@H]1CN(C)S(=O)(=O)c1ccccc1F`, the inhibition is -2.69%.
The value for `CCC(=O)N(C)C[C@H]1Oc2cc(-c3ccc(C)cc3)ccc2S(=O)(=O)N([C@@H](C)CO)C[C@H]1C` was -0.743%; that for `C[C@H](CO)N1C[C@H](C)[C@@H](CN(C)Cc2ccccc2)OCCCC[C@H](C)Oc2ccc(NC(=O)Cc3ccccc3)cc2C1=O` was -3.29%; that for `C[C@@H]1CN([C@H](C)CO)C(=O)c2cc(NS(=O)(=O)c3ccccc3)ccc2O[C@@H](C)CCCCO[C@H]1CN(C)S(=O)(=O)c1ccc(Cl)cc1` was -1.56%.
`COCC(=O)Nc1ccc2c(c1)[C@H]1C[C@H](CC(=O)NCc3ccccn3)O[C@H](CO)[C@H]1O2`: the inhibition was 2.78%.
